These results are taken from PubChem BioAssay (NCATS).

Test [1] deals with Androgen receptor (Homo sapiens) (UniProt P10275). Briefly: qHTS assay for small molecule agonists of androgen receptor signaling (AID 588515; active means well fitted curve in the direction sought with a large enough effect in the signal ratio, with a control signal flat; the % refers to the signal ratio; further: on the % scale 0 is the no-effect control and ±100 the full control effect). The conditions noted are these: AR-UAS-bla HEK293, beta-lactamase ratio, agonist 16 h; activation: active compounds read high. A digest of the protocol:
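Stimulation of an AR-responsive β-lactamase reporter in GripTite HEK293 cells was measured after 16 h compound exposure at 37 °C, via CCF4 fluorescence after 2 h RT. EC50 from Hill fits, normalized to R1881 at 30 nM.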
(In general: In qHTS, concentration-response curves come from the screen itself.)

For test [2] the target is unchanged. Briefly: qHTS assay for small molecule antagonists of androgen receptor signaling (AID 588516; active means well fitted curve in the direction sought with a large enough effect in the signal ratio, with a control signal flat, not every such curve was filed as active; the % refers to the signal ratio; further: on the % scale 0 is the no-effect control and ±100 the full control effect). A digest of the protocol:
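Antagonist mode: inhibition of R1881-stimulated (10 nM final) bla reporter in GeneBLAzer AR HEK 293 cells, 16 h at 37C, compounds titrated. IC50 and efficacy from Hill-equation fits of 405/460–530 nm FRET ratios.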

The target of test [3] is Bile acid receptor (Homo sapiens) (UniProt Q96RI1). Put plainly: qHTS assay for small molecule antagonists of farnesoid X receptor signaling (AID 588526). Further: on the % scale 0 is the no-effect control and ±100 the full control effect. An outline of the steps:
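Beta-lactamase reporter antagonist mode: HEK293T FXR-UAS-bla cells, titrated compound, CDCA stimulation, 16 h 37 C, CCF4 dye 2 h RT. Data normalized to CDCA 50 uM and DMSO; Hill-fit IC50.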

In test [4] the target is Peroxisome proliferator-activated receptor gamma (Homo sapiens) (UniProt P37231). Briefly: qHTS assay for small molecule agonists of peroxisome proliferator-activated receptor gamma signaling (AID 588536; active means well fitted curve in the direction sought with a large enough effect in the signal ratio, with a control signal flat, not every such curve was filed as active; the % refers to the signal ratio;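 further: 0% = DMSO basal wells and 100% = rosiglitazone at 2 µM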). A digest of the protocol:
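This is an agonist-mode beta-lactamase reporter assay in HEK293 PPAR-gamma-UAS-bla cells with 1% charcoal/dextran FBS. Compound titrations ran 16 h at 37 C before CCF4 detection. EC50 and efficacy are Hill fits scaled to 2 uM rosiglitazone (100%) and DMSO basal.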

The target in test [5] is Vitamin D3 receptor (Homo sapiens) (UniProt P11473). Briefly: qHTS assay for small molecule antagonists of vitamin D receptor signaling (AID 588541).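 Further: receptor activated by calcitriol during compound treatment; series mostly up to about 77 µM; on the % scale 0 is the no-effect control and ±100 the full control effect.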 An outline of the steps:
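Antagonist-mode beta-lactamase reporter assay: HEK293T VDR-UAS-bla cells were exposed to titrated compound alongside 1-alpha,25-dihydroxyvitamin D3 at 3 nM final for 16 h. Values were normalized to the 50 nM agonist control and DMSO basal, with IC50 and efficacy from Hill equation fits.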

The target of test [6] is Thyroid hormone receptor beta (Homo sapiens) (UniProt P10828). Put plainly: qHTS assay for small molecule antagonists of thyroid hormone receptor beta signaling (AID 588547; active means well fitted inhibition curve with a large enough effect in the signal ratio, with a control signal flat, not every such curve was filed as active; the % refers to the signal ratio). The note with it: TR-UAS-bla HEK293, beta-lactamase ratio, antagonist mode, 18 h. A digest of the protocol:
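Inhibition of T3-driven (0.4nM final) beta-lactamase reporter activity was measured over 0.59 nM to 92 uM compound after 18 h at 37 C. The cells were GripTite HEK293 TR-UAS-bla in charcoal/dextran-stripped serum, with CCF4 ratio read-out and IC50 from Hill fits.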

Test [7] is described as follows: qHTS assay for small molecule agonists of the antioxidant response element (ARE) signaling pathway (AID 651741; active means well fitted activation curve with a large enough effect in the signal ratio; the % refers to the signal ratio; further: potency means the concentration at half of the fitted maximal effect; on activation: % of control where 0% means no effect). An outline of the steps: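 Beta-lactamase reporter under ARE control in HepG2 cells, 2,000 per well, was induced by 16 h compound treatment at 37 C. Read-out was fluorescence from LiveBLAzer B/G FRET substrate after 2 h at room temperature.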
Test [8] can be described thus: qHTS assay for small molecule activators of the p53 signaling pathway (AID 651743; active means well fitted activation curve with a large enough effect in the signal ratio, not every such curve was filed as active; the % refers to the signal ratio; further: series mostly up to about 92 µM; % of control where 0% means no effect). The conditions noted are these: HCT-116 p53RE-bla, beta-lactamase FRET ratio, 16 h; activation: active compounds read high. A digest of the protocol:
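After 16 hours compound treatment at 37 C, HCT-116 cells stably expressing p53RE-driven beta-lactamase were loaded with LiveBLAzer B/G FRET substrate for 2 hours at room temperature. Fluorescence intensity served as the p53 activation read-out.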

The target of test [9] is Cytochrome P450 3A4 (Homo sapiens) (UniProt P08684). Briefly: qHTS Assay for Inhibitors and Substrates of Cytochrome P450 3A4 (AID 884; active means well fitted curve in the direction sought with a large enough effect; an effect the other way counts as inactive or inconclusive; further: potency means the concentration at half of the fitted maximal effect; nearly all actives have a fitted effect of over 50% in size). A digest of the protocol:
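Luminescent readout of luciferin produced by CYP3A4 (20 nM) dealkylation of Luciferin-PPXE, 25 uM (its KM). NADPH-driven reaction ran 60 min at RT after 10 min compound preincubation; data scaled to 57 uM ketoconazole as 100% inhibition.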

Test [10] has the same target. Put plainly: qHTS Assay for Activators of Cytochrome P450 3A4 (AID 885; active means well fitted curve in the direction sought with a large enough effect; an effect the other way counts as inactive or inconclusive; further: nearly all actives have a fitted effect of over 65% in size). A digest of the protocol:
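Luminescent readout of luciferin formed from 25 uM Luciferin-PPXE (KM level) by 20 nM CYP3A4 in 200 mM KPO4, with 60 min NADPH-driven reaction at room temperature after 10 min compound exposure. Ketoconazole (57 uM) defined 100% inhibition.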

The target of test [11] is DNA dC->dU-editing enzyme APOBEC-3G (Homo sapiens) (UniProt Q9HC16). Briefly: qHTS for inhibitors of Vif-A3G interactions: Validation (AID 588379; active means well fitted curve in the direction sought with a large enough effect; an effect the other way counts as inactive or inconclusive; further: 0% is about no effect). A digest of the protocol: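 Yellow fluorescence (Ex 488, Em 500-530) of Vif-coexpressing HeLa A3G-eYFP cells, scanned by Acumen cytometer, reports blocked A3G degradation. Cells plated at 700/well overnight at 37 deg C before compound addition, then a further overnight compound incubation at 37 deg C.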

In test [12] the target is Peroxisome proliferator-activated receptor gamma (Homo sapiens) (UniProt P37231). Briefly: qHTS assay for small molecule antagonists of peroxisome proliferator-activated receptor gamma signaling (AID 588537; active means well fitted inhibition curve with a large enough effect in the signal ratio, with a control signal flat, not every such curve was filed as active; the % refers to the signal ratio;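 further: reporter cells co-stimulated with 50 nM rosiglitazone agonist during compound treatment; % of control where 0% means no effect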). An outline of the steps: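 Antagonist-mode β-lactamase reporter screen run as a titration series. HEK293 PPARγ-UAS-bla cells are stimulated with rosiglitazone (50 nM final) for 16 h, then CCF4 is read at 460/530 nm. Data are scaled between DMSO and rosiglitazone and fitted to the Hill equation.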

Test [13] has as its target Vitamin D3 receptor (Homo sapiens) (UniProt P11473). Put plainly: qHTS assay for small molecule agonists of vitamin D receptor signaling (AID 588543).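 Further: 0% = DMSO basal and 100% = reference agonist control.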 A digest of the protocol:
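Agonist-mode beta-lactamase reporter: HEK293T VDR-UAS-bla cells in charcoal-stripped 2% FBS, compound series 16 h 37 C, CCF4 2 h RT. EC50 from Hill fit, scaled against DMSO and 50 nM calcitriol control.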

The structures appear in SMILES notation. Values without a mark were called inactive. Records with an inconclusive call do not appear. The source made the active and inactive calls. Unless noted, the call rests on the fitted dose curve.

Androgen receptor (Homo sapiens), sequence (P10275 whole entry, looked up): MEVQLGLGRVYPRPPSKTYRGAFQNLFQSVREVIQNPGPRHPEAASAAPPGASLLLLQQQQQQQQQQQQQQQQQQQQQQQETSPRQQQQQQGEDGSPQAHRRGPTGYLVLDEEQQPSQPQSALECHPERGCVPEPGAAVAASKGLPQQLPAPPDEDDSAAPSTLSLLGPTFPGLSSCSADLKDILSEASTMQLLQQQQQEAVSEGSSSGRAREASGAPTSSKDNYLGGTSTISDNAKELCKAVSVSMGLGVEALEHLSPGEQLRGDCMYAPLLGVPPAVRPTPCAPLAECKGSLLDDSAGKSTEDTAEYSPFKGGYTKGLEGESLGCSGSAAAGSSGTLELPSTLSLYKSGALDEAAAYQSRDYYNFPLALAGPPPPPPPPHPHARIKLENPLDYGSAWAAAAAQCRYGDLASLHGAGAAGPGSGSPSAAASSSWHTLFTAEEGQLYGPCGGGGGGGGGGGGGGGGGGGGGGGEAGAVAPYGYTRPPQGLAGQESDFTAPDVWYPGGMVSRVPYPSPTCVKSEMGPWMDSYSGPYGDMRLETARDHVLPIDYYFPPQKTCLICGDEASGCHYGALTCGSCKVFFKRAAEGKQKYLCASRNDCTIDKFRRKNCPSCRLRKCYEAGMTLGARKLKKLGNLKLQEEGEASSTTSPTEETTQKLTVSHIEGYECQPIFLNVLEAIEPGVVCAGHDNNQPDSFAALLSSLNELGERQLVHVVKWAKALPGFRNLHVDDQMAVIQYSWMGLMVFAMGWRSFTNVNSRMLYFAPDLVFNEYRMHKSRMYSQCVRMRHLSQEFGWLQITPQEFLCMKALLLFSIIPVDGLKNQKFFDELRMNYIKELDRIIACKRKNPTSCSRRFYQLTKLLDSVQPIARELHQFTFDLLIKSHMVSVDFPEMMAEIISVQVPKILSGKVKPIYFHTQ
Cytochrome P450 3A4 (Homo sapiens), sequence (P08684 whole entry, looked up): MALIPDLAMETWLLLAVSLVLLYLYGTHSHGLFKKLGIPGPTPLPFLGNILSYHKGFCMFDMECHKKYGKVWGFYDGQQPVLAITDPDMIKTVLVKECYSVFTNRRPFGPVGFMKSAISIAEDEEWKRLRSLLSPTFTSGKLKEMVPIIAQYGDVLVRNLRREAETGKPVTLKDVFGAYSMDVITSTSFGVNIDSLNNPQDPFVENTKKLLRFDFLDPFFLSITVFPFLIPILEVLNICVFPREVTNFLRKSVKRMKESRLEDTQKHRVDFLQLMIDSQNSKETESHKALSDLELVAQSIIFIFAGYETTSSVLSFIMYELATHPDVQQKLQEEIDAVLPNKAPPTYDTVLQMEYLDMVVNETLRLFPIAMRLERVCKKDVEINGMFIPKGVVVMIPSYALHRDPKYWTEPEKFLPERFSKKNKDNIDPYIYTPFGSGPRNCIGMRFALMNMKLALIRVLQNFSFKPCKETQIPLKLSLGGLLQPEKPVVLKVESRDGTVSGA
Thyroid hormone receptor beta (Homo sapiens), sequence (P10828 whole entry, looked up): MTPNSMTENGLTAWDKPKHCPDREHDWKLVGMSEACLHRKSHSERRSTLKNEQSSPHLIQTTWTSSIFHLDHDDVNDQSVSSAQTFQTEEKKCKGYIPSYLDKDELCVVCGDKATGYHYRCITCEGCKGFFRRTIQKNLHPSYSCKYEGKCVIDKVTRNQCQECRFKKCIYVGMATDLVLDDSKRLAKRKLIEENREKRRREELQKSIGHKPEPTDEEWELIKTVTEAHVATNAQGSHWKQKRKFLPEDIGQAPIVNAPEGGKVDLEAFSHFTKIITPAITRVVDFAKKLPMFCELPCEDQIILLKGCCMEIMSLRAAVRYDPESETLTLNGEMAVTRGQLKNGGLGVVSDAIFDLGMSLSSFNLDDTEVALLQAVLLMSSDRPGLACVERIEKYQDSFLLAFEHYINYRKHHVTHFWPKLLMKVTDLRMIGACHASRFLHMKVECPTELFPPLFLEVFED
Peroxisome proliferator-activated receptor gamma (Homo sapiens), sequence (P37231 whole entry, looked up): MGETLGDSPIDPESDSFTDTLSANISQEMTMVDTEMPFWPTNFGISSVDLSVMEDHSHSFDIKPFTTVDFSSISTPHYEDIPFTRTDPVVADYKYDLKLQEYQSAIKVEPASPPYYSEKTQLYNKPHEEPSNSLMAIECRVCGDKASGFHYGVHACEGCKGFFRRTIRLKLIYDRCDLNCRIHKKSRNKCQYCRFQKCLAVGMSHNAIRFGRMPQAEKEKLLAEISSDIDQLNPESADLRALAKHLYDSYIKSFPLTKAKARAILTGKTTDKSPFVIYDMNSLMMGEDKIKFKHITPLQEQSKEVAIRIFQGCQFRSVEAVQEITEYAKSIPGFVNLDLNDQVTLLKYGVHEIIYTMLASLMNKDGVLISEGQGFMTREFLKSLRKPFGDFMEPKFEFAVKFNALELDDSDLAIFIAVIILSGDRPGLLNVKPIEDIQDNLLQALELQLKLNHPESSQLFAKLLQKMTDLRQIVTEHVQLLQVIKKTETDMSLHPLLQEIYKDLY
Bile acid receptor (Homo sapiens), sequence (Q96RI1 whole entry, looked up): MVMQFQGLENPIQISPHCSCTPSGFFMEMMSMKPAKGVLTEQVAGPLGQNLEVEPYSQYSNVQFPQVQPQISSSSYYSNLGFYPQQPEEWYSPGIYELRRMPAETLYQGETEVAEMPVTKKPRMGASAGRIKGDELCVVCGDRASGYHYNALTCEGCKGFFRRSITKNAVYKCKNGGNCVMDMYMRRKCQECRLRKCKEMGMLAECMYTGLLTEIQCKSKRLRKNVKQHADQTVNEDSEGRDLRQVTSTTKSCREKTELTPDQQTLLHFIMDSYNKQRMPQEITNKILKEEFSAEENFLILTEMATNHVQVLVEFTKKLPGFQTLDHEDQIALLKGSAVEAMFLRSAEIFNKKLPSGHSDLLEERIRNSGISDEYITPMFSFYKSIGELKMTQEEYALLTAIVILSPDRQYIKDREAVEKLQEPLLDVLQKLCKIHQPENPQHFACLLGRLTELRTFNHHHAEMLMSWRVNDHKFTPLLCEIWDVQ
Vitamin D3 receptor (Homo sapiens), sequence (P11473 whole entry, looked up): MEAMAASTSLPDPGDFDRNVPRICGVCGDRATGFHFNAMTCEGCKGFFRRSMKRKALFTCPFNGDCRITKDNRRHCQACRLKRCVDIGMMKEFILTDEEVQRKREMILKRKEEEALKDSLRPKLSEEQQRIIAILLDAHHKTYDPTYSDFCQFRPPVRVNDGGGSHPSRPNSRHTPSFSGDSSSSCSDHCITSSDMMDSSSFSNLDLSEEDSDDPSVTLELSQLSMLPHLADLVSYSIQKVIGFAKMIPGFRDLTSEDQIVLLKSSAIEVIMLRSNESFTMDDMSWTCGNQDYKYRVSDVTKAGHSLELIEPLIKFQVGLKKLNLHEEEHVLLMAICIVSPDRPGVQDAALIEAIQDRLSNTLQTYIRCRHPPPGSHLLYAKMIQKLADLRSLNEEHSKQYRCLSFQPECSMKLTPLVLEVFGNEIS
DNA dC->dU-editing enzyme APOBEC-3G (Homo sapiens), sequence (Q9HC16 whole entry, looked up): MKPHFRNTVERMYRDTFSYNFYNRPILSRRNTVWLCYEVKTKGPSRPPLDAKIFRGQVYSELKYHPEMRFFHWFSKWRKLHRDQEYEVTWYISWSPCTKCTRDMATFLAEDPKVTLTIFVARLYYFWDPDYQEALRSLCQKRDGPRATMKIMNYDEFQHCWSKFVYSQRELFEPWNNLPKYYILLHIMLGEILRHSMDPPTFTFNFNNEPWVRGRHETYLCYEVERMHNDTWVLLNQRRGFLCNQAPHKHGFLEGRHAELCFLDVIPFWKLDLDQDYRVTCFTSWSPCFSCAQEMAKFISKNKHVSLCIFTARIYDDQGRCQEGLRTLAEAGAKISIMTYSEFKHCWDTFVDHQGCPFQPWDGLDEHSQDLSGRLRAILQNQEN

Take `O=C1CCCC/C=C/CCCCCCCCCO1`: the activation in test [1] was 0.71%; in test [8] it was 0.177%. Also, the compound was called inactive in test [2] and in [4]. Further, the Potency entry in test [3], in [5] and in test [7] was “inactive” throughout. In addition, the activity change % (negative = inhibition) in test [6] was -13.1%.

`O=C(/C=C/c1ccc2c(c1)OCO2)c1cccs1`: the Potency in test [9] was 0.501 µM (active). Besides, the Potency result in test [10] and in test [11] was “inactive” throughout.

On to `CCCCCCCCCc1ccccc1`, for which the activation in [1] was 1.05%; in test [8] it was -0.95%. In addition, the result in test [2] and in [4] was inactive. Also, the Potency entry in test [3] and in [5] was “inactive” throughout. In addition, in test [6], the activity change % (negative = inhibition) is 0.977%.

`COc1ccc(-c2coc3ccc(OC4OC(COC(C)=O)C(OC(C)=O)C(OC(C)=O)C4OC(C)=O)cc3c2=O)cc1` (configuration not stated): the Potency result in test [10] and in test [11] was “inactive” in each case.

As to `C=C(C)C(=O)OCCOC(=O)C(=C)C`, the compound was classed as inactive in [2], in test [4] and in test [13]. Besides, the Potency result in test [12], in [5] and in test [7] was “inactive” throughout. In addition, the activity change % (negative = inhibition) in test [6] was 17.4%. In test [8], the activation is -1.01%.

`CCCCCC1CCC(=O)O1` (configuration not stated): the Potency entry in [3] and in test [5] was “inactive” each time.

For `CCCCOCCOCCOC(=O)CCCCC(=O)OCCOCCOCCCC`, the Potency result in [3], in test [12] and in [5] was “inactive” throughout. The outcome in test [4] was inactive.

Regarding `Cl[Si](Cl)(c1ccccc1)c1ccccc1`, the Potency result in [3] and in test [12] was “inactive” each time. In addition, the compound was called inactive in test [4] and in test [13]. In addition, in test [7], the Potency was 54.5 µM (active). For the same compound, the activation in test [8] is -1.29%.

Consider `CCC/C(=N\OCC)C1=C(O)CC(O)(CC(C)S(=O)(=O)CC)CC1=O` (configuration not stated), for which the activation in test [1] was -4%; in test [8], -2.69%. Moreover, the outcome in test [2] and in test [4] was inactive. The Potency entry in test [12] and in [5] was “inactive” throughout. In addition, the Potency in test [7] is 54.5 µM (active).

Take `Cn1c(=O)[nH]c(=O)n(C2CCCCC2)c1=O`: the result in test [2] and in [13] was inactive. For the same compound, in [5], the Potency result is “inactive”. In addition, the activity change % (negative = inhibition) in test [6] was 4.13%. Moreover, the activation in test [8] was -1.53%.

For the compound `NCCCCCCCCCCCC(=O)O`, the outcome in test [2], in [4] and in test [13] was inactive. For the same compound, the Potency result in test [12] and in test [7] was “inactive” throughout.

On to `CCCCC(CC)C(=O)OCCOCCOCCOC(=O)C(CC)CCCC` (configuration not stated), for which the activation in test [1] is 6.77%; in test [8], 0.679%. The outcome in test [2], in test [4] and in test [13] was inactive. For the same compound, in test [12], the Potency entry was “inactive”. The activity change % (negative = inhibition) in test [6] is 12.7%.

Regarding `O=C(O)CCCCCCCCCCC(=O)O`, the Potency result in [3] and in test [5] was “inactive” in each case. In addition, the compound was called inactive in test [13]. For the same compound, in test [6], the activity change % (negative = inhibition) was 17.5%.

`O=c1[nH]c(=O)c2[nH]cnc2[nH]1`: the values for the activation in [1] and in test [8] were 2.45% and 4.14%, respectively. Besides, the outcome in test [2], in [4] and in test [13] was inactive. Besides, the Potency entry in test [12], in [5] and in test [7] was “inactive” in each case. The activity change % (negative = inhibition) in [6] was 11.6%.

On to `CCSC(=O)N(CC(C)C)CC(C)C`, for which the activation in test [1] is 3.31%. The compound was called inactive in [2], in test [4] and in test [13]. Further, in test [5], the Potency result is “inactive”.
